These results are taken from PubChem BioAssay (NCATS).

The nature of test [1]: qHTS for Inhibitors of the Aldehyde Dehydrogenase Family (ALDH1A2, ALDH1A3, ALDH2, ALDH3A1) (AID 2061307). Further: nearly all actives have a fitted effect of over 50% in size. On Potency: test system not described further here; potency means the concentration at half of the fitted maximal effect. On activity change, negative = inhibition: on the % scale 0 is the no-effect control and ±100 the full control effect.
For test [2], the target named is Aldehyde dehydrogenase, mitochondrial (Homo sapiens) (UniProt P05091). Put plainly: qHTS for Inhibitors of the Aldehyde Dehydrogenase Family (ALDH2) Primary screen (AID 2061308).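 Further: plate controls were vehicle for no effect and reference inhibitor for full effect; nearly all actives have a fitted effect of over 55% in size.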
The target of test [3] is Aldehyde dehydrogenase 1A1 (Homo sapiens) (UniProt P00352). Put plainly: qHTS for Inhibitors of the Aldehyde Dehydrogenase Family (ALDH1A1) Confirmatory screens (AID 2061316). Further: nearly all actives have a fitted effect of over 65% in size. Further: potency means the concentration at half of the fitted maximal effect. On activity change, negative = inhibition: on the % scale 0 is the no-effect control and ±100 the full control effect.
Test [4] has as its target Retinaldehyde dehydrogenase 3 (Homo sapiens) (UniProt P47895). Kind of test: qHTS for Inhibitors of the Aldehyde Dehydrogenase Family (ALDH1A3) Primary screen (AID 2061315).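 Further: plate controls were DMSO vehicle for no effect and reference inhibitor for full effect.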
Test [5] has the same target. Put plainly: qHTS for Inhibitors of the Aldehyde Dehydrogenase Family (ALDH1A3) Confirmatory screens (AID 2061311). Further: nearly all actives have a fitted effect of over 60% in size. Further: potency means the concentration at half of the fitted maximal effect. On activity change, negative = inhibition: on the % scale 0 is the no-effect control and ±100 the full control effect.
The target of test [6] is Retinal dehydrogenase 2 (Homo sapiens) (UniProt O94788). Kind of test: qHTS for Inhibitors of the Aldehyde Dehydrogenase Family (ALDH1A2) Confirmation screens (AID 2061314). Further: nearly all actives have a fitted effect of over 65% in size. Further: potency means the concentration at half of the fitted maximal effect.

Records with an inconclusive call do not appear. A number with no mark means an inactive call. Active and inactive are the calls of the source. The call rests on the fitted dose curve; in most records, active means well fitted curve in the direction sought with a large enough effect; inconclusive means small, poorly fitted or top-dose-only effect, or another doubt; inactive means no such curve, though single readings can be large; an effect the other way counts as inactive or inconclusive.

On to `CC(=O)c1cccc(-c2csc(N3CCC(C(N)=O)CC3)n2)c1`, for which the Potency in test [1] was 11.3 µM (active); in test [3], 5.65 µM (active). Besides, the Potency entry in test [2] is “inactive”.
For `COc1ccc(C2Nc3ccccc3C(=O)N2CCc2ccccc2)cc1COc1ccc(NC(C)=O)cc1` (stereo unspecified), in test [1], the Potency is 5.65 µM (active). Further, the Potency result in test [2] and in test [4] was “inactive” each time.
For the compound `O=C(O)c1ccc(S(=O)(=O)N[C@H](Cc2ccc(O)cc2)C(=O)O)cc1`, the Potency entry in test [1], in test [2] and in test [4] was “inactive” throughout. The Potency in test [3] is 10.1 µM (active).
Take `N[C@@H](Cc1ccc(OS(=O)(=O)c2cccnc2)cc1)C(=O)N1CCN(c2ccccc2)CC1`: the Potency in test [1] was 5.65 µM (active); in test [3], 10.1 µM (active). Moreover, the Potency result in test [2] and in test [4] was “inactive” each time.
Turning to `COc1ccc(C2Nc3ccccc3C(=O)N2Cc2ccccn2)cc1COc1ccc(NC(C)=O)cc1` (stereo unspecified), the Potency in test [1] is 6.31 µM (active). The Potency entry in test [2] and in test [4] was “inactive” each time.
`Cc1cnc(-c2ccccc2C2COC2)nc1NCc1ccc(-n2ccnn2)cc1`: the Potency entry in test [1], in test [2] and in test [4] was “inactive” in each case.
For `Cc1ccc2nc3sc(C(=O)Nc4ccncc4)cc3cc2c1`, the Potency was 11.3 µM (active) in test [1] and 14.2 µM (active) in test [3]. For the same compound, the Potency entry in test [2] and in test [4] was “inactive” throughout.
As for `COc1ccc(C2Nc3ccccc3C(=O)N2C2CCCC2)cc1COc1ccc(NC(C)=O)cc1` (stereo unspecified), the Potency in test [1] was 1.59 µM (active); in test [3], 20.1 µM (active). The Potency entry in test [2] and in test [4] was “inactive” throughout.
Regarding `O=C([C@H](Cc1ccc(O[S+](=O)([O-])c2cccnc2)cc1)N[S+](=O)([O-])c1cccc2cnccc12)N1CCN(c2ccccc2)CC1`, the Potency entry in test [1], in test [2] and in test [4] was “inactive” throughout.
For the compound `COc1ccc(S(=O)(=O)N2CCN(S(=O)(=O)c3ccc4c(c3)OCCO4)CC2)cc1`, the Potency result in test [1], in test [2] and in test [4] was “inactive” throughout.
Turning to `Cc1cc(C)cc(-c2ccc(C=O)cc2)c1`, the Potency result in test [1], in test [5], in test [6] and in test [3] was “inactive” each time.
For `O=C(NCC(=O)N1CCN(Cc2ccccc2)CC1)c1cccc(-c2ccsc2)c1`, the Potency result in test [1], in test [5], in test [6] and in test [3] was “inactive” each time.
On to `CCN(CC)CC(=O)c1c(C)n(C)c2ccc(OC)cc12`, for which the Potency result in test [1], in test [5], in test [6] and in test [3] was “inactive” each time.
For `Cc1ccc(CNc2ncnc3ccc(-c4oc(-c5ccccc5)nc4C)cc23)o1`, the Potency entry in test [1] and in test [4] was “inactive” throughout. Further, the Potency in test [5] was 22.5 µM (active).
For the compound `CC(=O)c1c(C)n(-c2ccc(Cl)cc2)c2ccc(OC(=O)COc3ccccc3)cc12`, the Potency entry in test [1], in test [5], in test [6] and in test [3] was “inactive” each time.
In the case of `CN1CCN(C(=O)c2cccc(-c3ccc(CNc4ccc(N5CCN(C(=O)OC(C)(C)C)CC5)cc4)o3)c2)CC1`, the Potency entry in test [1], in test [5] and in test [4] was “inactive” each time.
Take `Cc1cc(C)cc(-c2ccccc2C=O)c1`: the Potency result in test [1], in test [5], in test [6] and in test [3] was “inactive” in each case.
In the case of `COc1ccc(-c2nc3ccccc3c(=O)n2Cc2ccccc2)cc1CNc1ccc(NC(C)=O)cc1`, the Potency is 12.7 µM (active) in test [1], 11.3 µM (active) in test [5], 11.3 µM (active) in test [6] and 11.3 µM (active) in test [3].
`CC(=O)Nc1cccc(OCc2cccc(C3Nc4ccccc4C(=O)N3Cc3ccco3)c2)c1` (stereo unspecified): the Potency in test [1] was 7.94 µM (active); in test [5], 10 µM (active); in test [3], 7.12 µM (active). Moreover, in test [4], the Potency result is “inactive”.
For the compound `O=C(Cc1ccc(F)cc1)Nc1cccc(-c2nc3cccnc3s2)c1`, the Potency result in test [1], in test [5], in test [6] and in test [3] was “inactive” in each case.
`Cc1ccc(CNc2ncnc3ccc(-c4ccc([C@@H](C)O)o4)cc23)o1`: the Potency entry in test [1] and in test [4] was “inactive” in each case. For the same compound, the Potency is 12.7 µM (active) in test [5] and 11.3 µM (active) in test [3].
For `Cc1cc(NC(=O)Nc2nnc(-c3ccncc3)s2)ccc1Br`, the Potency in test [1] is 11.3 µM (active); in test [3], 12.7 µM (active). Also, the Potency result in test [5] and in test [4] was “inactive” in each case.
Regarding `Cc1cccc(-c2ccccc2C=O)c1`, the Potency result in test [1], in test [5], in test [6] and in test [3] was “inactive” in each case.
Turning to `COc1ccc2c(c1)c(C(=O)CN(C)C)c(C)n2C`, the Potency result in test [1], in test [5], in test [6] and in test [3] was “inactive” throughout.
On to `COc1cc(O)c(C(CC(=O)N2C[C@H](C)C[C@H](C)C2)c2ccc3c(c2)OCO3)c(OC)c1` (stereo partly specified), for which the Potency entry in test [1], in test [5] and in test [4] was “inactive” each time.
`COc1cccc(-c2cccc(C(=O)N3CCN(C(=O)c4ccc(C)cc4)CC3)c2)c1`: the Potency result in test [1], in test [5] and in test [6] was “inactive” throughout. The Potency in test [3] is 8.14 µM (active).
On to `COc1cccc(S(=O)(=O)NC2CCN(C#N)C2)c1` (stereo unspecified), for which the Potency entry in test [1], in test [5], in test [4] and in test [3] was “inactive” throughout.
Regarding `Cc1oc(-c2ccccc2F)nc1CS(=O)(=O)CC(=O)N1CCN(c2cccc(C(F)(F)F)c2)CC1`, the Potency result in test [1], in test [5], in test [6] and in test [3] was “inactive” throughout.
For `Cc1ccsc1CN(C)c1ncnc2ccc(-c3oc(-c4ccccc4)nc3C)cc12`, the Potency is 12.6 µM (active) in test [1] and 14.1 µM (active) in test [5]. Also, in test [4], the Potency result was “inactive”.
In the case of `Nc1cc(S(=O)(=O)N2CCN(S(=O)(=O)c3ccc4c(c3)OCCO4)CC2)ccn1`, the Potency entry in test [1] and in test [4] was “inactive” each time. In addition, the activity change, negative = inhibition in test [5] was -14.1% [at 0.022 µM].
In the case of `Cc1ccc2nc3sc(C(=O)NC4CCC(O)CC4)cc3cc2c1` (stereo unspecified), the Potency in test [1] is 6.34 µM (active); in test [5], 20.1 µM (active); in test [3], 12.7 µM (active). Besides, the Potency entry in test [4] is “inactive”.
Regarding `Cc1ccc(-c2ccccc2C=O)c(C)c1`, the Potency result in test [1], in test [5], in test [6] and in test [3] was “inactive” in each case.
For `CSCCC(NS(=O)(=O)c1ccc2c(c1)oc(=O)n2C)C(=O)N1CCN(c2ccc(C(C)=O)cc2)CC1` (stereo unspecified), the Potency entry in test [1], in test [5], in test [6] and in test [3] was “inactive” throughout.
